The target in experiment [1] is Thioredoxin reductase 1, cytoplasmic (Rattus norvegicus) (UniProt O89049). The experiment in a line: qHTS Assay for Inhibitors of Mammalian Selenoprotein Thioredoxin Reductase 1 (TrxR1) (AID 488773).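 Further: drop in NADPH fluorescence over an 8 min run after selenite addition; series mostly up to about 57 µM; on the % scale 0 is the no-effect control and ±100 the full control effect; nearly all actives have a fitted effect of over 40% in size.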 The following applies: Potency: inhibition. Put shortly:
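Inhibition is scored from the loss of NADPH fluorescence between first and last reads of an 8-min kinetic run. Selenite (400 uM) was the substrate, added after 15 min compound preincubation at room temperature.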

In experiment [2] the target is Flap endonuclease 1 (Homo sapiens) (UniProt P39748). The experiment in a line: qHTS Validation Assay for the Inhibitors of Human Flap endonuclease 1 (FEN1) (AID 488816). Further: on the % scale 0 is the no-effect control and ±100 the full control effect. In outline: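 Steps: add FEN1 (10 nM reagent) or buffer only; pin compounds; hold 15 min at room temperature; start with substrate, 50 nM final; read at 0 and 15 min; correct, normalize and fit a four-parameter Hill curve.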
A general note: In qHTS, concentration-response curves come from the screen itself.

Experiment [3] has as its target M-phase phosphoprotein 8 (Homo sapiens) (UniProt Q99549). The experiment in a line: qHTS Validation Assay for Inhibitors for MPP8 Chromodomain Interactions with Methylated Histone Tails (AID 488949). Further: nearly all actives have a fitted effect of over 55% in size. Further: potency means the concentration at half of the fitted maximal effect. Put shortly: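 50 nM MPP8 + 50 nM b-H3K9me3 peptide, PBS pH 7.4/0.01% Tween-20, 30 min RT; + cpd 30 min RT; + AlphaScreen donor/Ni-chelate acceptor beads 10 ug/mL final, 30 min dark; luminescence read.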

In experiment [4] the target is Chromobox protein homolog 1 (Homo sapiens) (UniProt P83916). The experiment in a line: qHTS Validation Assay for Inhibitors of HP1-beta Chromodomain Interactions with Methylated Histone Tails (AID 488953). Further: nearly all actives have a fitted effect of over 50% in size. Further: potency means the concentration at half of the fitted maximal effect. Put shortly:
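AlphaScreen proximity signal from streptavidin donor and nickel chelate acceptor beads (final 10 ug/mL) after 30 min dark incubation. Compounds had 30 min at room temperature with preformed complex of 50 nM HP1-beta and 50 nM b-H3(1-18)K9me3 in PBS pH 7.4 with 0.01% Tween-20.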

Experiment [5] addresses Methanococcus maripaludis chaperonin (MmCpn) (UniProt Q6LX38). The experiment in a line: High-Throughput Screening for Modulators of Cytosolic Chaperonin Activity: MmCpn Primary Screen (AID 488978).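 Further: 50 nM MmCpn enzyme hydrolysing 30 µM ATP at 37 °C; 0% is about no effect.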 In outline:
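Steps: chaperonin 50 nM final; add compound, 5 min RT; start with ATP, 30 uM final; hold 10 min at 37C; add ADP Transcreener HTRF reagent, 5 min; read ex 320, em 590 and 665 nm.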

The target in experiment [6] is Transient receptor potential cation channel subfamily V member 1 (Homo sapiens) (UniProt Q8NER1). The experiment in a line: HTS Assay for Compounds that Act as Enhancers of the Vanilloid Receptor 1 (AID 488979). Further: 0% is about no effect. In outline: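 TRPV1-expressing cells loaded with Fluo-8 calcium dye; compounds added and calcium influx read kinetically for 3 min (agonist phase), then capsaicin at EC20 added and read 2 min more for enhancement. Fluorescence ex 480/em 520 nm.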

Experiment [7] concerns the target Thyrotropin receptor (Homo sapiens) (UniProt P16473). The experiment in a line: qHTS Assay for Antagonists of the Thyroid Stimulating Hormone Receptor (AID 488980). Further: series mostly up to about 58 µM; 0% is about no effect. Put shortly:
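Readout is cAMP by HTRF competition between cellular cAMP and cAMP-d2 for a cryptate-labelled antibody. Antagonism was assessed in TSHR-transfected HEK293 cells stimulated with 4 nM TSH (EC80, final) in the presence of RO 20-1724.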

In experiment [8] the target is D(1A) dopamine receptor (Homo sapiens) (UniProt P21728). The experiment in a line: HTS Assay for Allosteric Agonists of the Human D1 Dopamine Receptor: Primary Screen for Agonists (AID 488981). Further: 0% is about no effect. Put shortly: (§1)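 Tetracycline-induced HEK293 T-REx cells force-coupled to calcium signalling were incubated overnight at 30 C and dye-loaded at room temperature. Calcium flux over 180 s after compound addition flagged agonists; a further 180 s read after EC20 dopamine flagged potentiators.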

Experiment [9] has the same target. The experiment in a line: HTS Assay for Allosteric Agonists of the Human D1 Dopamine Receptor: Primary Screen for Potentiators (AID 488982). Further: 0% is about no effect. Put shortly:
as §1

Experiment [10] has the same target. The experiment in a line: HTS Assay for Allosteric Agonists of the Human D1 Dopamine Receptor: Primary Screen for Antagonists (AID 488983).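 Further: calcium flux response to an EC80 dopamine challenge measured with no-wash dye; nearly all actives have a fitted effect of over 65% in size.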 Further: potency means the concentration at half of the fitted maximal effect. Put shortly: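 Calcium-flux read-out in inducible HEK293 T-REx cells expressing D1, dye-loaded 30–90 min at room temperature. Kinetic reads: 180 s after compound (agonist phase), then 180 s after an EC80 dopamine challenge.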

A short description of experiment [11]: Validation screen for small molecules that induce genotoxicity in human embryonic kidney (HEK293T) cells expressing luciferase-tagged ELG1 (AID 493106). Further: 0% is about no effect. Put shortly: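 ELG1-luciferase reporter readout (ONE-Glo, 30 min, room temperature) after 16 hr compound treatment at 37 °C of HEK293T cells at 2,000 per well. Rising luminescence flags genotoxic stress.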

In experiment [12] the target is ATPase family AAA domain-containing protein 5 (Homo sapiens) (UniProt Q96QE3). The experiment in a line: Validation screen for small molecules that inhibit ELG1-dependent DNA repair in human embryonic kidney (HEK293T) cells expressing luciferase-tagged ELG1 (AID 493107).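 Further: series mostly up to about 46 µM; on the % scale 0 is the no-effect control and ±100 the full control effect; inhibitors lower the ELG1-luciferase luminescence signal; nearly all actives have a fitted effect of over 70% in size.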 Put shortly: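 Luciferase read-out, ONE-Glo, 30 min at room temperature, follows 16 h co-exposure at 37 C of compound and the DNA-damaging agent 5-fluorouridine. Cells: HEK293T with ELG1-luciferase fusion, 2,000 per well, DMSO as vehicle.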

Experiment [13] concerns the target Thyrotropin-releasing hormone receptor (Homo sapiens) (UniProt P34981). The experiment in a line: qHTS for Small Molecule Agonists and Allosteric Enhancers of Human TRH Receptor: Validation Screen for Agonists (AID 493127;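 active means calcium activation more than 3 SD above the typical response in the agonist read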;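 further: intracellular calcium rise by fluo-8 fluorescence before TRH EC20 addition; 0% is about no effect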). The following applies: TRH receptor agonist cell assay; at 2 µM; stronger effect = higher value. Put shortly:
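Compound-evoked intracellular calcium release in fluo-8-loaded TRHR cells, read kinetically on FDSS (Ex 480/Em 530, 1 s/cycle) after 23 nL pintool transfer. Agonist phase preceded 10 nM TRH EC20 addition.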

A short description of experiment [14]: qHTS for Inhibitors of Cell Surface uPA Generation: Validation Assay (AID 493164).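 Further: RAW 264.7 macrophage cells exposed to compound for 18 h; 0% is about no effect.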 In outline:
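ATP-Lite luminescence read-out: ATP remains high when uPA activity-dependent LF translocation into the cytoplasm is blocked. RAW 264.7 cells, 18 h compound exposure at 37 C; 7-point titration, 2.45 nM to 38.3 uM final.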

Experiment [15] deals with Galactokinase (Homo sapiens) (UniProt P51570). The experiment in a line: qHTS Validation Assay for Inhibitors of Human Galactokinase (GALK) (AID 493189). Further: 0% is about no effect. In outline: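 5 nM GALK / 100 uM galactose / 35 uM ATP, 20 mM HEPES pH8.0, 5 mM MgCl2, 60 mM NaCl, 1 mM DTT, 0.01% BSA (final). RT 1 h; Kinase-Glo Plus luminescence.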
Experiment [16] in a line: Validation screen for small molecules that induce DNA re-replication in SW480 colon adenocarcinoma cells (AID 504364). Further: 0% is about no effect. In outline: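 Image-based DNA content read-out: Hoechst stain 40 min, total nuclear fluorescence intensity (ex 405 nm, em 500-530 nm) after 48 h compound exposure of 250 SW480 cells/well at 37 C, 5% CO2, versus DMSO vehicle.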
The target in experiment [17] is Thioredoxin reductase 1, cytoplasmic (Rattus norvegicus) (UniProt O89049). The experiment in a line: qHTS Assay for Substrates of Mammalian Selenoprotein Thioredoxin Reductase 1 (TrxR1) (AID 488772).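 Further: series mostly up to about 57 µM; 0% is about no effect; a drop in NADPH fluorescence below the no-compound background marks a TrxR1 substrate.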 In outline: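 In this dual-purpose format, potential substrates are identified from the first fluorescence read after selenite addition, not from the 8-minute delta. Rat enzyme is preincubated with NADPH and then with compound at ~22 deg C.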

The nature of experiment [18]: Nrf2 qHTS screen for inhibitors: Validation (AID 493153; active means well fitted inhibition curve with a large enough effect in the main read-out, with a control signal flat, not every such curve was filed as active). The following applies: Potency: luciferase luminescence; viability change: measured here: cytotoxicity max response. In outline:
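Concentration-response on A549 ARE_Fluc reporter cells exposed 18-24 h at 37 C, 5% CO2. Cytotoxicity read first by CellTiter-Fluor fluorescence (Ex 405/Em 525), then Nrf2 inhibition by BugLite luminescence after 15 min.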

Results filed as inconclusive are left out. Calls of active or inactive are those of the source. Unless noted, the call rests on the fitted dose curve; in most records, active means well fitted curve in the direction sought with a large enough effect; inconclusive means small, poorly fitted or top-dose-only effect, or another doubt; inactive means no such curve, though single readings can be large; an effect the other way counts as inactive or inconclusive.

Sequence of Methanococcus maripaludis chaperonin (MmCpn) (Q6LX38 1-543): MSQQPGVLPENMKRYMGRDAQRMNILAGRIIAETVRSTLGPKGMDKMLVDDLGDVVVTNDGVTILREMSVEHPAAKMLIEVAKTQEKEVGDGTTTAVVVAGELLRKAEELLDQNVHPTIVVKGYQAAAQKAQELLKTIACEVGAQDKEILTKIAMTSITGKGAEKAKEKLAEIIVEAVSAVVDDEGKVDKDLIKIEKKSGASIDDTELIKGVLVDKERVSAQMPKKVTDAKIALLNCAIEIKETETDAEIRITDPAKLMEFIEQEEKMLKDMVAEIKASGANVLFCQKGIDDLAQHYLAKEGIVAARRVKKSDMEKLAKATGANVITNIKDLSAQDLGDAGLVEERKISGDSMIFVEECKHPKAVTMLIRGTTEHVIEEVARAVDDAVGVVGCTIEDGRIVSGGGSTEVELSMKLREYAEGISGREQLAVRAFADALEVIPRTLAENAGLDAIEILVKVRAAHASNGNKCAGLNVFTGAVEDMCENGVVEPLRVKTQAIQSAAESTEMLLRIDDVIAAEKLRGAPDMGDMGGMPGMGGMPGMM
Sequence of Thyrotropin receptor (Homo sapiens) (P16473 whole entry, looked up): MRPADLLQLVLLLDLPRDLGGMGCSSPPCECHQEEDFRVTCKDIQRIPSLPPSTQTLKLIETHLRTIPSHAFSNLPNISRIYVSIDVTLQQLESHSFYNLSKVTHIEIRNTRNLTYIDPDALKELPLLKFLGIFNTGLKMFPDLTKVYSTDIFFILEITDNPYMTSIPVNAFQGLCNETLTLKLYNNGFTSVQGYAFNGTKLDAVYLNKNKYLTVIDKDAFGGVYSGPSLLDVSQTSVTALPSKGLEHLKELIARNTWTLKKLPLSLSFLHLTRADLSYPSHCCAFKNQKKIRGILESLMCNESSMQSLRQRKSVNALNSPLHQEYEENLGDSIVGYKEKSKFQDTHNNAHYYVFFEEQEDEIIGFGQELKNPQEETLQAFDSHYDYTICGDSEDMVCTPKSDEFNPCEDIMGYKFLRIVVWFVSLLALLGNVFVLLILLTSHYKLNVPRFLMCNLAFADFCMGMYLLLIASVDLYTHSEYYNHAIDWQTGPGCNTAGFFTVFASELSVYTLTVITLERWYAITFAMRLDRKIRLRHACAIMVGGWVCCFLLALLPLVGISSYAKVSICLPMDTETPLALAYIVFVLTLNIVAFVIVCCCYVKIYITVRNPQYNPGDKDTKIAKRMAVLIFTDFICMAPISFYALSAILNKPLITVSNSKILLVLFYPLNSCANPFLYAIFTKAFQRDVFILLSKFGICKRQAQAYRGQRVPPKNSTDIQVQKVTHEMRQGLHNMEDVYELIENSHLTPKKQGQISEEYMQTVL
Sequence of Flap endonuclease 1 (Homo sapiens) (P39748 whole entry, looked up): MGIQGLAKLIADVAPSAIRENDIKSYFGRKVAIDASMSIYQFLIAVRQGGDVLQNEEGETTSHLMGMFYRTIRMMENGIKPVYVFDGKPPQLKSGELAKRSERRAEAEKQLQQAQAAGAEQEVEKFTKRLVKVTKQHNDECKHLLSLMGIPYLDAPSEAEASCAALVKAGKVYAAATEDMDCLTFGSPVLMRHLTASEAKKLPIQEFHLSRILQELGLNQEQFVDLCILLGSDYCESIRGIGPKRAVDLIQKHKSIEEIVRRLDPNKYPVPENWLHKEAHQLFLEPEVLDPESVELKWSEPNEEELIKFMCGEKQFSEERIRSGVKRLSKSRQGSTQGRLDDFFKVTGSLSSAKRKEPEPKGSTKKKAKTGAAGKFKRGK
Sequence of Galactokinase (Homo sapiens) (P51570 whole entry, looked up): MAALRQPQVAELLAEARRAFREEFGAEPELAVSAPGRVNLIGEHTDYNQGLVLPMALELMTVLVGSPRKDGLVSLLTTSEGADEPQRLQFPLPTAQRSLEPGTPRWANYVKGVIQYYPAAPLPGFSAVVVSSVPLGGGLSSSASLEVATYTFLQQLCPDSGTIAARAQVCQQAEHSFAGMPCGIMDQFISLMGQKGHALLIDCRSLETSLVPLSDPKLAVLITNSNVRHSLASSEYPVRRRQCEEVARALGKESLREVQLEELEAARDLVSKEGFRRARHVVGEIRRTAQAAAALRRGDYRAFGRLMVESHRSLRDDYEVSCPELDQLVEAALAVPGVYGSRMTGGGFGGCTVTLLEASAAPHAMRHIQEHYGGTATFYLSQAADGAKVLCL
Sequence of Thioredoxin reductase 1, cytoplasmic (Rattus norvegicus) (O89049 whole entry, looked up): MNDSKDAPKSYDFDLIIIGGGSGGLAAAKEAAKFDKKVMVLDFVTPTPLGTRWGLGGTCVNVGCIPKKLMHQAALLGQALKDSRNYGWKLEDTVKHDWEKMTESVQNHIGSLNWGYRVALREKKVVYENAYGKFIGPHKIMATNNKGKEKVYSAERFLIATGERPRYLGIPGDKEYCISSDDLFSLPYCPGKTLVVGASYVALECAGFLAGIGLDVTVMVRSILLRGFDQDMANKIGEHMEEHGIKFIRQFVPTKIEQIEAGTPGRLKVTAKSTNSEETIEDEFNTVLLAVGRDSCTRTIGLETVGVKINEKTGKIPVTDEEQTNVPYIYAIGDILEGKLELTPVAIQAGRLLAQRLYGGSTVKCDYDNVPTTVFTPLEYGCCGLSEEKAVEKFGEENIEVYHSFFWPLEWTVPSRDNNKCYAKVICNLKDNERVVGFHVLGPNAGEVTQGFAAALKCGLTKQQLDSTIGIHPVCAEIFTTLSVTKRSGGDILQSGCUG
Sequence of Thyrotropin-releasing hormone receptor (Homo sapiens) (P34981 whole entry, looked up): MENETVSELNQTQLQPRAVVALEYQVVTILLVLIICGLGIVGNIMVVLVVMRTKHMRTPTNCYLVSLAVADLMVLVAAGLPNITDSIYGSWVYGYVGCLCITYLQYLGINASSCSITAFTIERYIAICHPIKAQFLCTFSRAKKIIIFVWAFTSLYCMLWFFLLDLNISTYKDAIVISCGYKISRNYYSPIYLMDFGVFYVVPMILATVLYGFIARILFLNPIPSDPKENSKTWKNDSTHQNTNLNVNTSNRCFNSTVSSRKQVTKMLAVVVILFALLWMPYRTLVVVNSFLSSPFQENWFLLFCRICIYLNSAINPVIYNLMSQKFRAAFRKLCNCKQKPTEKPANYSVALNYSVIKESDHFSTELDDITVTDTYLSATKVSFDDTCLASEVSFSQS
Sequence of Transient receptor potential cation channel subfamily V member 1 (Homo sapiens) (Q8NER1 whole entry, looked up): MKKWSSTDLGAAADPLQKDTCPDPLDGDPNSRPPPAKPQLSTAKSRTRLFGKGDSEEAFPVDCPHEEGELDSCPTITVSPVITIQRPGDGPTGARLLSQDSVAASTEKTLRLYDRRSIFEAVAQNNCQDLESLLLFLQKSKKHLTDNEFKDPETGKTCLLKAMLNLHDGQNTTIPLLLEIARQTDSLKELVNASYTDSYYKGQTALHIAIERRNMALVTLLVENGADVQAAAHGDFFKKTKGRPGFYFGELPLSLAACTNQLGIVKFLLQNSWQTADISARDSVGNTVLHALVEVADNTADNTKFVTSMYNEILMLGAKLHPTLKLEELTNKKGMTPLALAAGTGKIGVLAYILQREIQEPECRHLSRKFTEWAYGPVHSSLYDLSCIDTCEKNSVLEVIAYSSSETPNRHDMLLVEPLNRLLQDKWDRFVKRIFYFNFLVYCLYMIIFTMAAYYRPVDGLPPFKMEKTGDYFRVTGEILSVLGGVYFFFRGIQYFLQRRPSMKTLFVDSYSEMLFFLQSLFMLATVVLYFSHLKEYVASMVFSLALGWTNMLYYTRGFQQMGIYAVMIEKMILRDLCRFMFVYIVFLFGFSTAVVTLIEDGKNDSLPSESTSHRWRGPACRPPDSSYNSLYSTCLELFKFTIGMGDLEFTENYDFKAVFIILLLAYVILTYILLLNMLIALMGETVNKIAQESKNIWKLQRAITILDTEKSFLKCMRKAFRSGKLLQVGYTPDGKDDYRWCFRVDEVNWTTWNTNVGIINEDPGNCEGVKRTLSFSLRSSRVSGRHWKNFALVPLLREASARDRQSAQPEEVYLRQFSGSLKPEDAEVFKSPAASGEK
Sequence of D(1A) dopamine receptor (Homo sapiens) (P21728 whole entry, looked up): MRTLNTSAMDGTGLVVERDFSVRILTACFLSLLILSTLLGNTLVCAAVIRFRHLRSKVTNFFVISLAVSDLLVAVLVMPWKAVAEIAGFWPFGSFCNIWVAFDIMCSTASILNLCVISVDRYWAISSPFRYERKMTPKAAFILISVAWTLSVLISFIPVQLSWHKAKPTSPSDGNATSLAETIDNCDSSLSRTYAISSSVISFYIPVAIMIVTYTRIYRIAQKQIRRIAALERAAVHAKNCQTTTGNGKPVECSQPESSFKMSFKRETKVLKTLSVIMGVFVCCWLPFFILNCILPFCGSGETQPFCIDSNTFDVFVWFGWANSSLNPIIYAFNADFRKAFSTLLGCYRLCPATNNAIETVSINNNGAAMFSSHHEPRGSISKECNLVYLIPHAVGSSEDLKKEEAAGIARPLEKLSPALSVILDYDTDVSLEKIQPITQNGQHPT
Sequence of Chromobox protein homolog 1 (Homo sapiens) (P83916 whole entry, looked up): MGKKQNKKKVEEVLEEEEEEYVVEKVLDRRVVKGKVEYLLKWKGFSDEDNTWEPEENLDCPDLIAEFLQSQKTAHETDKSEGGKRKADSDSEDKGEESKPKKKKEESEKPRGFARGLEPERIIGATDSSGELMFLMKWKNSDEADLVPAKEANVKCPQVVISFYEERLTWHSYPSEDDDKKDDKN

Consider `COc1ccccc1CNCCCCCCNCCCCCCCCNCCCCCCNCc1ccccc1OC`, for which the Potency entry in experiment [1], in experiment [2], in experiment [4], in experiment [8], in [9] and in experiment [10] was “inactive” each time. The Potency entry in [11], in experiment [12], in [15] and in experiment [16] was “inactive” in each case. The Potency in experiment [3] is 50.1 µM (active). Besides, the molecule was classed as inactive in [5], in experiment [6], in experiment [7] and in experiment [14]. Moreover, the activation in experiment [13] was 0.938% (inactive).
In the case of `O=C(CCCCCN1CCN(c2ccccc2-c2ccccc2)CC1)NC1CCCc2ccccc21` (centres undefined), the Potency entry in experiment [17], in experiment [2], in [8], in experiment [9] and in experiment [11] was “inactive” throughout. The outcome in experiment [5] and in [14] was inactive. In addition, the Potency in [10] is 7.08 µM (active).
As for `CN1C2CCC1CC(OC(=O)C(O)c1ccccc1)C2` (centres undefined), the Potency result in experiment [1], in [2], in [3], in [4], in [8] and in [9] was “inactive” throughout. The Potency result in experiment [10], in experiment [11], in [12], in experiment [18], in experiment [15] and in [16] was “inactive” each time. Also, the molecule was called inactive in [5], in experiment [6], in [7] and in experiment [14]. In addition, the activation in experiment [13] was 1.19% (inactive). Besides, the viability change in [18] is -17.3%.
For `C#CCN1C(C)=C(C(=O)OC)C(c2cccc([N+](=O)[O-])c2)C(C(=O)OCC)=C1C` (centres undefined), the Potency result in [1], in [2], in experiment [3], in experiment [8], in experiment [10] and in [11] was “inactive” each time. The Potency result in experiment [18] and in experiment [16] was “inactive” each time. The molecule was classed as inactive in experiment [5], in experiment [6], in experiment [7] and in experiment [14]. Besides, in experiment [13], the activation was -10.2% (inactive). The viability change in experiment [18] was -0.517%.
Take `Oc1ccccc1O`: the Potency result in experiment [17], in experiment [8], in [9], in [10], in experiment [11] and in [12] was “inactive” throughout. Further, the Potency result in experiment [16] is “inactive”. The result in experiment [5], in experiment [6] and in experiment [7] was inactive. The activation in experiment [13] is 0.375% (inactive).
`NC(=S)NCCC[C@H](N)C(=O)O`: the Potency result in experiment [17], in experiment [3], in [8], in experiment [9], in experiment [10] and in [11] was “inactive” in each case. Further, the Potency result in experiment [12] and in experiment [18] was “inactive” each time. For the same molecule, the Potency in [4] was 10 µM (active). Moreover, the result in experiment [5] and in [14] was inactive. Further, the viability change in experiment [18] stood at 2.08%.
As to `NC(CCCP(=O)(O)O)C(=O)O` (centres undefined), the Potency result in [1], in experiment [2], in experiment [3], in [4], in [8] and in experiment [10] was “inactive” in each case. The Potency entry in [11], in experiment [12], in experiment [15] and in experiment [16] was “inactive” in each case. In addition, the molecule was called inactive in experiment [5], in experiment [6], in [7] and in [14]. Moreover, the activation in experiment [13] was 0.562% (inactive).

Values taken from PubChem BioAssay (NCATS).
